Test results: PubChem BioAssay AID1159580 (chemical genetic matrix, 2015)
Screen size: about 5,500 compounds; about 2,000 (36%) were called active. Inconclusive results (about 18%) are left out. No stated cut-off is given here; in the data, active means normalized growth mostly below about 0.91 (no sharp cut-off); inconclusive means no clear call, values can overlap the other calls; inactive means mostly above about 0.92. The list shows a part of the results.

Assay: chemical genetic growth profiling, strain panel (AID 1159580);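 further: tested at 20 µM; growth read once vehicle control cultures reached saturation at 30 °C; 1 = growth at the plate median or of vehicle wells; lower values mean less growth of the strain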
Conditions: growth OD

Measured: normalized growth

CC(=O)Nc1ccccc1
inactive: S. cerevisiae deletion strains, locus YJR066W, strain TOR1, active compounds read low 0.911 | S. cerevisiae deletion strains, locus YJR075W, strain HOC1, active compounds read low 0.99 | S. cerevisiae deletion strains, locus YKL009W, strain mrt4, active compounds read low 0.97 | S. cerevisiae deletion strains, locus YKL068W, active compounds read low 0.99 | S. cerevisiae deletion strains, locus YKL085W, strain MDH1 (second series), active compounds read low 0.977 | S. cerevisiae deletion strains, locus YKL085W, strain MDH1, active compounds read low 0.977 | S. cerevisiae deletion strains, locus YKL160W, strain elf1, active compounds read low 0.985 | S. cerevisiae deletion strains, locus YKL190W, strain CNB1, active compounds read low 0.973 | S. cerevisiae deletion strains, locus YKR001C, strain vps1, active compounds read low 0.98 | S. cerevisiae deletion strains, locus YKR026C, strain gcn3, active compounds read low 0.927 | S. cerevisiae deletion strains, locus YKR091W, strain srl3, active compounds read low 0.95 | S. cerevisiae deletion strains, locus YLL001W, strain dnm1, active compounds read low 0.979 | S. cerevisiae deletion strains, locus YLL026W, active compounds read low 0.972 | S. cerevisiae deletion strains, locus YLL041C, strain sdh2, active compounds read low 0.985 | S. cerevisiae deletion strains, locus YLR027C, strain aat2, active compounds read low 0.961 | S. cerevisiae deletion strains, locus YLR039C, strain RIC1, active compounds read low 0.966 | S. cerevisiae deletion strains, locus YLR058C, strain SHM2, active compounds read low 0.972 | S. cerevisiae deletion strains, locus YLR102C, strain apc9, active compounds read low 0.983 | S. cerevisiae deletion strains, locus YLR113W, strain HOG1, active compounds read low 0.959 | S. cerevisiae deletion strains, locus YLR221C, strain rsa3, active compounds read low 0.967 | S. cerevisiae deletion strains, locus YLR258W, strain gsy2, active compounds read low 0.98 | S. cerevisiae deletion strains, locus YLR262C, strain YPT6 (second series), active compounds read low 0.976 | S. cerevisiae deletion strains, locus YLR262C, strain YPT6, active compounds read low 0.941 | S. cerevisiae deletion strains, locus YLR268W, strain sec22, active compounds read low 0.99 | S. cerevisiae deletion strains, locus YLR320W, strain mms22, active compounds read low 0.964 | S. cerevisiae deletion strains, locus YLR330W, strain CHS5, active compounds read low 0.996 | S. cerevisiae deletion strains, locus YLR342W, strain FKS1 (second series), active compounds read low 1.07 | S. cerevisiae deletion strains, locus YLR342W, strain FKS1, active compounds read low 0.954 | S. cerevisiae deletion strains, locus YLR357W, strain rsc2, active compounds read low 0.967 | S. cerevisiae deletion strains, locus YLR370C, strain arc18, active compounds read low 0.97 | S. cerevisiae deletion strains, locus YLR371W, strain rom2, active compounds read low 0.999 | S. cerevisiae deletion strains, locus YLR384C, strain iki3, active compounds read low 0.986 | S. cerevisiae deletion strains, locus YLR418C, strain cdc73, active compounds read low 1 | S. cerevisiae deletion strains, locus YML016C, strain PPZ1, active compounds read low 0.993 | S. cerevisiae deletion strains, locus YML032C, strain rad52, active compounds read low 0.992 | S. cerevisiae deletion strains, locus YML120C, strain ndi1, active compounds read low 0.967 | S. cerevisiae deletion strains, locus YML124C, strain tub3, active compounds read low 0.982 | S. cerevisiae deletion strains, locus YMR058W, strain fet3, active compounds read low 0.976 | S. cerevisiae deletion strains, locus YMR078C, strain ctf18, active compounds read low 0.982 | S. cerevisiae deletion strains, locus YMR125W, strain sto1, active compounds read low 0.944 | S. cerevisiae deletion strains, locus YMR129W, active compounds read low 0.984 | S. cerevisiae deletion strains, locus YMR205C, strain PFK2, active compounds read low 0.969 | S. cerevisiae deletion strains, locus YMR223W, strain ubp8, active compounds read low 0.985 | S. cerevisiae deletion strains, locus YMR231W, strain pep5, active compounds read low 0.986 | S. cerevisiae deletion strains, locus YMR263W, strain SAP30, active compounds read low 0.981 | S. cerevisiae deletion strains, locus YMR307W, strain GAS1, active compounds read low 1.07 | S. cerevisiae deletion strains, locus YNL067W, strain RPL9B, active compounds read low 0.964 | S. cerevisiae deletion strains, locus YNL071W, strain lat1, active compounds read low 0.976 | S. cerevisiae deletion strains, locus YNL183C, strain NPR1, active compounds read low 0.915 | S. cerevisiae deletion strains, locus YNL209W, strain ssb2, active compounds read low 0.975 | S. cerevisiae deletion strains, locus YNL233W, strain BNI4, active compounds read low 0.978 | S. cerevisiae deletion strains, locus YNL248C, strain rpa49, active compounds read low 0.969 | S. cerevisiae deletion strains, locus YNL250W, strain rad50, active compounds read low 0.97 | S. cerevisiae deletion strains, locus YNL271C, strain bni1, active compounds read low 0.995 | S. cerevisiae deletion strains, locus YNL298W, strain CLA4, active compounds read low 0.986 | S. cerevisiae deletion strains, locus YNL307C, strain MCK1, active compounds read low 0.987 | S. cerevisiae deletion strains, locus YNL322C, strain KRE1 (second series), active compounds read low 0.942 | S. cerevisiae deletion strains, locus YNR049C, strain mso1, active compounds read low 0.952 | S. cerevisiae deletion strains, locus YNR052C, strain pop2, active compounds read low 0.996 | S. cerevisiae deletion strains, locus YOL006C, strain TOP1, active compounds read low 0.928 | S. cerevisiae deletion strains, locus YOL012C, strain htz1 0.771 | S. cerevisiae deletion strains, locus YOL147C, strain pex11, active compounds read low 0.982 | S. cerevisiae deletion strains, locus YOR001W, strain rrp6, active compounds read low 0.979 | S. cerevisiae deletion strains, locus YOR061W, strain CKA2, active compounds read low 0.959 | S. cerevisiae deletion strains, locus YOR069W, strain VPS5, active compounds read low 0.994 | S. cerevisiae deletion strains, locus YOR070C, strain gyp1, active compounds read low 0.972 | S. cerevisiae deletion strains, locus YOR080W, strain dia2, active compounds read low 0.961 | S. cerevisiae deletion strains, locus YOR083W, strain WHI5, active compounds read low 0.965 | S. cerevisiae deletion strains, locus YOR106W, strain vam3, active compounds read low 0.956 | S. cerevisiae deletion strains, locus YOR136W, strain idh2, active compounds read low 0.988 | S. cerevisiae deletion strains, locus YOR144C, strain elg1, active compounds read low 0.987 | S. cerevisiae deletion strains, locus YOR184W, strain ser1, active compounds read low 0.981 | S. cerevisiae deletion strains, locus YOR231W, strain MKK1, active compounds read low 0.968 | S. cerevisiae deletion strains, locus YOR265W, strain rbl2, active compounds read low 0.973 | S. cerevisiae deletion strains, locus YOR270C, strain vph1, active compounds read low 0.927 | S. cerevisiae deletion strains, locus YOR290C, strain snf2, active compounds read low 0.971 | S. cerevisiae deletion strains, locus YOR316C, strain cot1, active compounds read low 0.978 | S. cerevisiae deletion strains, locus YPL051W, strain arl3, active compounds read low 0.982 | S. cerevisiae deletion strains, locus YPL055C, strain LGE1, active compounds read low 0.906 | S. cerevisiae deletion strains, locus YPL078C, strain atp4, active compounds read low 0.971 | S. cerevisiae deletion strains, locus YPL106C, strain sse1, active compounds read low 0.961 | S. cerevisiae deletion strains, locus YPL240C, strain hsp82, active compounds read low 0.994 | S. cerevisiae deletion strains, locus YPL256C, strain CLN2, active compounds read low 0.953 | S. cerevisiae deletion strains, locus YPR119W, strain clb2, active compounds read low 0.986 | S. cerevisiae deletion strains, locus YPR141C, strain kar3, active compounds read low 0.989 | S. cerevisiae deletion strains, locus YPR163C, strain tif3, active compounds read low 0.996 | S. cerevisiae deletion strains, locus YPR167C, strain met16, active compounds read low 0.994 | S. cerevisiae deletion strains, strain wtn01, active compounds read low 1 | S. cerevisiae strains, strain wild type, active compounds read low 0.982
